Assay [1] has as its target Voltage-gated inwardly rectifying potassium channel KCNH2 (Homo sapiens) (UniProt Q12809). The assay is described as follows: qHTS Assay for Small Molecule Inhibitors of the Human hERG Channel Activity (AID 588834).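 Also: lower thallium flux fluorescence means stronger hERG block; nearly all actives have a fitted effect of over 50% in size.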 Also: potency is read from the fitted curve at half-maximal effect. Particulars: U2OS BacMam hERG, FluxOR thallium flux fluorescence; series mostly up to 46.1 µM. In a few lines: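 Thallium serves as surrogate for K+ influx through BacMam-delivered hERG in U2OS cells. Compounds are added for about 10 minutes after dye loading; stimulation buffer then starts flux, monitored kinetically on FDSS.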

Assay [2] addresses Glutaminase kidney isoform, mitochondrial (Homo sapiens) (UniProt O94925). As to the kind of experiment: qHTS for Inhibitors of Glutaminase (GLS): LOPAC Validation (AID 624146). Also: nearly all actives have a fitted effect of over 60% in size. Also: potency is read from the fitted curve at half-maximal effect. The following applies: glutaminase enzyme activity inhibition; series mostly up to 46.1 µM. In a few lines:
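Two-point fluorescence kinetic (t0, 30 min RT) for hKGA; glutamate detected via glutamate oxidase–HRP–Amplex Red. Substrate: 1 mM L-glutamine solution; buffer 45 mM KH2PO4, pH 8.2.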
(In general: Quantitative high-throughput screening tests each substance at several concentrations.)

Assay [3] can be described thus: qHTS of Trypanosoma Brucei Inhibitors: LOPAC Validation (AID 624147). Also: potency is read from the fitted curve at half-maximal effect. Particulars: purified enzyme assay, luminescence, 45 min; series mostly up to 57.5 µM. The gist of the method:
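Readout: single end-point luminescence (Kinase-Glo Plus, 10 min). Reaction conditions were TbPYK/substrate plus 130 uM ADP, 45 min at RT, pH 7.2 TEA buffer. No-enzyme wells served as controls, and data were normalized before concentration-response fitting.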

Assay [4] deals with Glucagon-like peptide 1 receptor (Homo sapiens) (UniProt P43220). As to the kind of experiment: qHTS of GLP-1 Receptor Agonists: LOPAC Validation (AID 624148).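 Also: higher luminescence signal means agonism.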 The following applies: GLP-1R agonist cell assay; series mostly up to 46.1 µM. In a few lines: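 HEK293 cells stably co-expressing GLP-1R and a cAMP-responsive luciferase reporter, plated 12 hours before compound, then incubated 4-6 hr at 37 deg C. Luminescence read 12 min after detection reagent.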

Assay [5] is described as follows: qHTS of Nrf2 Activators: LOPAC Validation (AID 624149). The following applies: Nrf2/ARE reporter cell assay; series mostly up to 46.1 µM. In a few lines:
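AREc32_Fluc cells, 1000/well, OPTI-MEM + 5% FBS, o/n 37 deg C 5% CO2; compound pin-transfer, 24 hr 37 deg C; Steady-Glo 30 min RT, luminescence read.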

The target in assay [6] is Luciferin 4-monooxygenase (Photinus pyralis) (UniProt P08659). As to the kind of experiment: Biochemical firefly luciferase enzyme assay for NPC (AID 624030).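 Also: purified P. pyralis luciferase at 10 nM with luciferin and ATP substrate; nearly all actives have a fitted effect of over 70% in size.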 Particulars: purified P. pyralis luciferase, luminescence, 5 min; series mostly up to 58.6 µM. The gist of the method:
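Purified P. pyralis luciferase at 10 nM in 50 mM Tris Acetate (final), luminescence read within 5 minutes of enzyme addition to compounds. Activity normalised to PTC124 versus DMSO; concentration-response curves classed by r2, magnitude and activity.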

Results filed as inconclusive are left out. The source made the active and inactive calls. Calls follow the shape of the dose curve; as a rule, active = well fitted curve in the direction sought with a large enough effect; inconclusive = small, poorly fitted or top-dose-only effect, or another doubt; inactive = no such curve, though single readings can be large; an effect the other way counts as inactive or inconclusive.

Chain of Luciferin 4-monooxygenase (Photinus pyralis) (P08659 whole entry, looked up): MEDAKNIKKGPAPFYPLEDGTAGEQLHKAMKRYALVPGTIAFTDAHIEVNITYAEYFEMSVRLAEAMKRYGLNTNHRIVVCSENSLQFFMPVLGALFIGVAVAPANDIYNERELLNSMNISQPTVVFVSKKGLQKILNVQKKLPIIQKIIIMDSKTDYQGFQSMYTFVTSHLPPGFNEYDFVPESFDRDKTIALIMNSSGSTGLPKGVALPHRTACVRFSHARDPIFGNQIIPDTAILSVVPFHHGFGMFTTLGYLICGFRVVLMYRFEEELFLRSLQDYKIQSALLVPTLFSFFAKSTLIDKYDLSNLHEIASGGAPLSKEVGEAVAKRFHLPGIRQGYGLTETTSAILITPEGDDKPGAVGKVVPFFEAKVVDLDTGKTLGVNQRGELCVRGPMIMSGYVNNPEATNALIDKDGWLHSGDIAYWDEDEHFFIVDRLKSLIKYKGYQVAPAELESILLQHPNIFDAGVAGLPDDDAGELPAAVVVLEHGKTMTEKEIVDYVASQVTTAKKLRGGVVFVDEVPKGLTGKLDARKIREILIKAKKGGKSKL
Chain of Glucagon-like peptide 1 receptor (Homo sapiens) (P43220 whole entry, looked up): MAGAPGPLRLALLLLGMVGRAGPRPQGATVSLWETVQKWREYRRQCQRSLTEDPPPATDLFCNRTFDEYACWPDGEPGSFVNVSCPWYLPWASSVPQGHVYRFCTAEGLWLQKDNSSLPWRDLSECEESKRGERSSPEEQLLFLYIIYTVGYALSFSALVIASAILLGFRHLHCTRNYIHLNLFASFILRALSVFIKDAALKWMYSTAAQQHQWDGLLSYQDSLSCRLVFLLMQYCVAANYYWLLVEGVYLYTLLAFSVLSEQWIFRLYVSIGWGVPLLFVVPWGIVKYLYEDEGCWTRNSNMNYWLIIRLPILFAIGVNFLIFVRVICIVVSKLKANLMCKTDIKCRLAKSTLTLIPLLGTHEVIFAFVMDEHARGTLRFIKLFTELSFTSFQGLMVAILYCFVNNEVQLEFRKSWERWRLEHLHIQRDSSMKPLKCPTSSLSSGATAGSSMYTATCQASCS
Chain of Voltage-gated inwardly rectifying potassium channel KCNH2 (Homo sapiens) (Q12809 whole entry, looked up): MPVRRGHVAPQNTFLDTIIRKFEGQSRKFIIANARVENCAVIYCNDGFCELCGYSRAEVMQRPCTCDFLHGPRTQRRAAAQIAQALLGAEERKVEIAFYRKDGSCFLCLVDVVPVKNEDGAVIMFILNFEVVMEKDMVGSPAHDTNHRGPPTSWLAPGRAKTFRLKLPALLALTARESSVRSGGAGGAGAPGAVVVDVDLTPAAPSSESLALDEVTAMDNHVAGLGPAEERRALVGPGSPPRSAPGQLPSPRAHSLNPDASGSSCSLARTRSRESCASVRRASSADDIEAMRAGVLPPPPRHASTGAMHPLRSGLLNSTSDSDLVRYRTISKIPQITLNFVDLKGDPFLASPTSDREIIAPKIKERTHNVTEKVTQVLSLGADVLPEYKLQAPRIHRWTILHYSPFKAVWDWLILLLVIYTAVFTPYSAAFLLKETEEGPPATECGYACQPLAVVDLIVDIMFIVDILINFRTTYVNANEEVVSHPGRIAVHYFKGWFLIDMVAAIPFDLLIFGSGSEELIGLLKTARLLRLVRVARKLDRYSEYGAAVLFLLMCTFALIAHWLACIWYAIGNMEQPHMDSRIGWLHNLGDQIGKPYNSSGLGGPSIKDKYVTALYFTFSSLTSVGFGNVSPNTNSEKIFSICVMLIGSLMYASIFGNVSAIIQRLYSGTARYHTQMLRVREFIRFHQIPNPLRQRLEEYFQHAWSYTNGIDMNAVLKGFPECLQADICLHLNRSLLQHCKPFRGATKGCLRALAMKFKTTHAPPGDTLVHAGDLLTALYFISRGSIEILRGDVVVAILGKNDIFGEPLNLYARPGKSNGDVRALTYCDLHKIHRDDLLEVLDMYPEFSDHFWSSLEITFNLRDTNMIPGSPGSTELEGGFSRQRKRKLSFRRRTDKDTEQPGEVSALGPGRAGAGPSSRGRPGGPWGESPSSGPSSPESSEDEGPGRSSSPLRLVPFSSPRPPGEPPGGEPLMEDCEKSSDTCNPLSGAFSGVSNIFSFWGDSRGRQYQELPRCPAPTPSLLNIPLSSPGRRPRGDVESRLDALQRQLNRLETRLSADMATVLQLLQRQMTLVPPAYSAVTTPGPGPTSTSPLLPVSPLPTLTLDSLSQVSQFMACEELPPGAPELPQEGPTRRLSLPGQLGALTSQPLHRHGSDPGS
Chain of Glutaminase kidney isoform, mitochondrial (Homo sapiens) (O94925 whole entry, looked up, canonical isoform): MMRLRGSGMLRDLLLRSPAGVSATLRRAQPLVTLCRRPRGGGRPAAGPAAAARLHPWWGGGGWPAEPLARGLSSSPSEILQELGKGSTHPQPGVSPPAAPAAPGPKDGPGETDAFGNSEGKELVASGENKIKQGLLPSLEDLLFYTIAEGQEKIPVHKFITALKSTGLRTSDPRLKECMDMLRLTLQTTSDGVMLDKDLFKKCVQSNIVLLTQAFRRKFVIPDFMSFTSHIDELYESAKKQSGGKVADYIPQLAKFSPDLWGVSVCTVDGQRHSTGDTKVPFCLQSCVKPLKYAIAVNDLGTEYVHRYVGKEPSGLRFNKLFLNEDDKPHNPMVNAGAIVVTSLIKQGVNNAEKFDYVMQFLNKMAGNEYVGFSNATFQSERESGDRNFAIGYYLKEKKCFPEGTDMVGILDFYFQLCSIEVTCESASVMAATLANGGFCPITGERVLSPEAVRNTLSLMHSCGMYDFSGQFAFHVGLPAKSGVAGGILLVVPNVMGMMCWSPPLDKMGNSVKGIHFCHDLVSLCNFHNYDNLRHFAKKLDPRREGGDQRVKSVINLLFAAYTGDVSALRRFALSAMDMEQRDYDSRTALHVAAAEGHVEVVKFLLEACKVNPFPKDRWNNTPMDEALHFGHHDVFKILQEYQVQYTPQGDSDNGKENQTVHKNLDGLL

Take `Cn1cc(C2=C(c3ccc(Cl)cc3Cl)C(=O)NC2=O)c2ccccc21`: in assay [1], the Potency was 2.51 µM (active). Further, the Potency entry in assay [2] and in assay [3] was “inactive” throughout. Further, the molecule was classed as inactive in assay [4] and in assay [5].

In the case of `N#C/C(=C\c1c[nH]c2ccccc12)C(=O)c1ccc(O)c(O)c1`, the Potency entry in assay [1] and in assay [3] was “inactive” throughout. Besides, in assay [2], the Potency was 1.12 µM (active). The molecule was called inactive in assay [4] and in assay [5].

As for `N[C@@H](CC(=O)O)C(=O)O`, the Potency result in assay [1], in assay [2] and in assay [3] was “inactive” throughout. The molecule was called inactive in assay [4] and in assay [5].

Turning to `CCCn1c(=O)c2[nH]c(-c3ccc(OCC(=O)NCCN)cc3)nc2n(CCC)c1=O`, the Potency entry in assay [1], in assay [2] and in assay [3] was “inactive” each time. The molecule was called inactive in assay [4] and in assay [5].

With `OC[C@H]1O[C@@H](n2cnc3c(NC4CCCCC4)ncnc32)[C@H](O)[C@@H]1O`, the Potency entry in assay [1], in assay [2] and in assay [3] was “inactive” in each case. Moreover, the outcome in assay [4] and in assay [5] was inactive.

Consider `COc1cc2nc(N3CCN(C(=O)OCc4ccccc4)C(C(=O)NC(C)(C)C)C3)nc(N)c2cc1OC` (configuration not stated), for which the Potency entry in assay [1], in assay [2] and in assay [3] was “inactive” each time. Moreover, the molecule was classed as inactive in assay [4] and in assay [5].

Take `c1ccc(-c2ccccn2)nc1`: the Potency result in assay [1], in assay [2] and in assay [3] was “inactive” each time. Besides, the molecule was classed as inactive in assay [4] and in assay [5].

Take `CCN1/C(=C/C(C)=O)Sc2ccc(OC)cc21`: the Potency entry in assay [1], in assay [2] and in assay [3] was “inactive” in each case. The molecule was classed as inactive in assay [4] and in assay [5].

Consider `NCCCCC(=O)O`, for which the Potency result in assay [1], in assay [2] and in assay [3] was “inactive” throughout. For the same molecule, the result in assay [4] and in assay [5] was inactive.

On to `C[N+](C)(C)CCOP(=O)(O)OP(=O)([O-])OC[C@H]1O[C@@H](n2ccc(N)nc2=O)[C@H](O)[C@@H]1O`, for which the Potency entry in assay [1], in assay [2] and in assay [3] was “inactive” in each case. Further, the outcome in assay [4] and in assay [5] was inactive.

For `NO`, the Potency result in assay [1], in assay [2] and in assay [3] was “inactive” in each case. Moreover, the outcome in assay [4] and in assay [5] was inactive.

For the molecule `CN=c1nc(-c2ccccc2)n(-c2ccccc2)s1`, the results for the Potency in assay [1] and in assay [3] were 11.2 µM (active) and 8.49 µM (active), respectively. Also, in assay [2], the Potency entry is “inactive”. Further, the result in assay [4] and in assay [5] was inactive.

In the case of `O=c1[nH]c2cc(C(F)(F)F)ccc2n1-c1cc(C(F)(F)F)ccc1O`, the Potency entry in assay [1], in assay [2] and in assay [3] was “inactive” each time. In addition, the outcome in assay [4] and in assay [5] was inactive.

Take `COc1cc(C(O)CO)ccc1OS(=O)(=O)O` (configuration not stated): the Potency result in assay [1], in assay [2] and in assay [3] was “inactive” throughout. Also, the call in assay [4] and in assay [5] was inactive.

In the case of `CCCCCCCCCCCCCCCCCCNC(=O)OCC(COP(=O)([O-])OCC[n+]1ccsc1)OC` (configuration not stated), the Potency result in assay [1], in assay [2] and in assay [3] was “inactive” throughout. The outcome in assay [4] and in assay [5] was inactive.

Regarding `O=c1[nH]c2cc(Cl)c(Cl)cc2[nH]c1=O`, the Potency entry in assay [1], in assay [2] and in assay [3] was “inactive” throughout. Moreover, the molecule was classed as inactive in assay [4] and in assay [5].

On to `Cn1c(=O)c2[nH]c(-c3ccccc3)nc2n(C)c1=O`, for which the Potency entry in assay [1], in assay [2] and in assay [3] was “inactive” each time. Moreover, the result in assay [4] and in assay [5] was inactive.

With `Cc1cc(NC(=O)Nc2ccc3c(ccn3C)c2)sn1`, the Potency entry in assay [1], in assay [2] and in assay [3] was “inactive” throughout. The result in assay [4] and in assay [5] was inactive.

In the case of `O=C(c1cc(O)c(O)c([N+](=O)[O-])c1)c1ccccc1F`, the Potency entry in assay [1] and in assay [3] was “inactive” throughout. The Potency in assay [2] is 4.47 µM (active). Further, the outcome in assay [4] and in assay [5] was inactive.

Regarding `CCCCCCCCCCCCCCCCCC(=O)OC(CC(=O)O)C[N+](C)(C)C` (configuration not stated), the Potency result in assay [1], in assay [2] and in assay [3] was “inactive” throughout. The result in assay [4] and in assay [5] was inactive.

Regarding `Fc1cccc(/C=N/N=C/c2cccc(F)c2)c1`, the Potency result in assay [1], in assay [2] and in assay [3] was “inactive” each time. In addition, the result in assay [4] and in assay [5] was inactive.

`O=C(O)CNC(=O)C(CS)Cc1ccccc1` (configuration not stated): the Potency entry in assay [1], in assay [2] and in assay [3] was “inactive” throughout. In addition, the call in assay [4] and in assay [5] was inactive.

For `CN(C)c1nc2c(Br)c(Br)c(Br)c(Br)c2[nH]1`, the Potency entry in assay [1], in assay [2] and in assay [3] was “inactive” in each case. The molecule was called inactive in assay [4] and in assay [5].

As for `N#C/C(=C\c1ccc(O)c(O)c1)C(=O)NCc1ccccc1`, the figures for the Potency in assay [1] and in assay [2] were 12.6 µM (active) and 0.562 µM (active), respectively. Also, in assay [3], the Potency result is “inactive”. Also, the result in assay [4] and in assay [5] was inactive.

With `O=C(O)c1cc(=O)c2ccccc2[nH]1`, the Potency result in assay [1] and in assay [3] was “inactive” each time. For the same molecule, the molecule was called inactive in assay [4] and in assay [5].

As to `O=Nc1ccc2oc(=O)ccc2c1`, the Potency entry in assay [1] and in assay [3] was “inactive” throughout. The molecule was called inactive in assay [4] and in assay [5].

As to `O=C(/C=C/c1ccc(O)c(O)c1)OCCc1ccccc1`, the Potency entry in assay [1] and in assay [3] was “inactive” each time. Further, the molecule was called inactive in assay [4].

For `O=C(Nc1cccc(C(=O)Nc2ccc(S(=O)(=O)O)c3cc(S(=O)(=O)O)cc(S(=O)(=O)O)c23)c1)Nc1cccc(C(=O)Nc2ccc(S(=O)(=O)O)c3cc(S(=O)(=O)O)cc(S(=O)(=O)O)c23)c1`, the Potency result in assay [1] was “inactive”. Besides, the result in assay [4] and in assay [5] was inactive.

For `CC12C(=O)OC(=O)C1(C)C1CCC2O1` (configuration not stated), the Potency result in assay [1] and in assay [3] was “inactive” in each case. For the same molecule, the result in assay [4] and in assay [5] was inactive.

Consider `NC(CCCP(=O)(O)O)C(=O)O` (configuration not stated), for which the Potency result in assay [1] and in assay [3] was “inactive” throughout. Moreover, the outcome in assay [4] and in assay [5] was inactive.

With `O=C(O)CC1CCCc2ccccc2C1O` (configuration not stated), the Potency result in assay [1] and in assay [3] was “inactive” throughout. Moreover, the result in assay [4] and in assay [5] was inactive.

In the case of `N=C1N=C(N)c2cc3ccccc3cc21`, the Potency result in assay [6] was “inactive”.

On to `C[C@@H](NC(=O)/C(C#N)=C/c1ccc(O)c(O)c1)c1ccccc1`, for which the Potency entry in assay [1] and in assay [3] was “inactive” each time. In addition, the outcome in assay [4] and in assay [5] was inactive.

Consider `Fc1ccc(C(OCCCc2cnc[nH]2)c2ccc(F)cc2)cc1`, for which the Potency in assay [1] is 1.41 µM (active). Further, the Potency result in assay [2] and in assay [3] was “inactive” in each case. The result in assay [4] and in assay [5] was inactive.

Turning to `CC(=O)c1ccc(OCC(=O)N2CCCCC2)cc1`, in assay [6], the Potency entry is “inactive”.

With `CO[C@@]1(NC(=O)Cc2cccs2)C(=O)N2C(C(=O)O)=C(COC(N)=O)CS[C@@H]21`, in assay [6], the Potency result is “inactive”.

Regarding `Cc1ccc(O)c(N=Nc2ccccc2)n1`, the Potency result in assay [1] was “inactive”. For the same molecule, the Potency in assay [3] is 19 µM (active). The call in assay [4] and in assay [5] was inactive.

(Values after PubChem BioAssay (NCATS).)
